Here are results for 35 molecules from PubChem BioAssay (NCI).

This is part of a sample that, as a whole, favours compounds with a hit. Of some 83,000 tested, about 20% had one in any assay.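 Each cell line was grown in a 96-well plate and treated with one concentration of compound for 48 hours. Values below 10 were considered active.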 Unmarked numbers belong to inactive results. Activity calls are given as the source filed them.

The first assay has as its system HOP-62 NSCLC. As to the kind of experiment: NCI-60 one-dose screen, 48 h (100 = growth as untreated, 0 = no growth, -100 = all killed). The following applies: 10 µM unless noted.
In the case of `CN1CCN(Cc2ccc(NC(=O)c3[nH]ncc3Nc3ccnc4ccsc34)cc2)CC1`, the growth is 40.4%.
The same measure, in the same setting: as for `CN1/C(=C\C=C\C2=[N+](C)c3ccccc3C2(C)C)C(C)(C)c2ccccc21`, the figure is 3.55% (active); as for `CS(=O)(=O)c1ccc(-c2cnc3ccc(-c4cccc(S(C)(=O)=O)c4)nn23)cc1`, 59.2%.
Still for that read-out and setting: for `COc1ccc(C/C(C)=C(\c2ccc(OCCN3CCCCCC3)cc2)c2ccc(OC(=O)C3CCCCC3)cc2)cc1` the value was 74.5%.

Another assay deals with NCI-H460 lung. The description is as above. The following applies: 10 µM unless noted.
Regarding `CNC(=O)c1cc(Oc2ccc3nc(NC(=O)Nc4ccc(CN5CCOCC5)c(C(F)(F)F)c4)sc3c2)ccn1`, the growth was 9.7% (active).
On the same count and under the same terms, for `Cc1cc(N/N=C/c2nc(-c3ccc(Cl)cc3)oc2C)c2cc(Br)ccc2n1` the value was -47.4% (active); for `COc1cc(-c2cc(-c3nc4ccc(Cl)cc4[nH]3)[nH]n2)cc(OC)c1OC`, 60.4%.
In the case of `COc1ccc(-c2cc(-c3cccnc3)nc3sc4c(=O)n(-c5ccc(C)cc5)cnc4c23)cc1OC`, the growth was 101%.
In the case of `CN(C)c1ccc(/C=C\C2=[N+](C)c3ccccc3C2(C)C)cc1`, the growth is 4.52% (active).
Still for that read-out and setting: for `COc1ccc(-c2cc(-c3cccnc3)nc3sc4c(=O)n(-c5ccc(C)cc5)nnc4c23)cc1OC` the value was 100%; for `COc1ccc(C/C(C)=C(\c2ccc(Cl)cc2)c2ccc(OCCN3CCCCCC3)cc2)cc1`, 70.4%.
Still for that read-out and setting: as for `O=C1C=CC(=O)N1c1ccc(Cc2ccc(N3C(=O)C=CC3=O)cc2)cc1`, the figure is 94.8%.
On the same count and under the same terms, as for `CN1CCN(Cc2ccc(NC(=O)c3[nH]ncc3Nc3ncnc4[nH]ccc34)cc2)CC1`, the figure is 2.62% (active).
With `O=C(Nc1ccc(Oc2ccc(F)cc2)c(Cl)c1)c1cccnc1`, the growth was 97%.
For `OC(c1cccc(C(F)(F)F)c1)c1cnccc1NC1CCCCCC1` (stereo not given), the growth was -23.9% (active).
On to `NS(=O)(=O)c1ccc(Nc2nc3n[nH]c(Nc4ccccc4)c3c(=O)[nH]2)cc1`, for which the growth was 103%.
The same measure, in the same setting: as for `O=C1/C(=C/c2ccccc2)CN(CCC(=O)N2C/C(=C\c3ccccc3)C(=O)/C(=C/c3ccccc3)C2)C/C1=C\c1ccccc1`, the figure is 84.7%; as for `CN1CCN(Cc2ccc(NC(=O)c3[nH]ncc3Nc3ncnc4c3CCC4)cc2)CC1`, 6.72% (active).
On the same count and under the same terms, for `O=C1C(=O)N(CCCCn2cc(CO)nn2)c2ccccc21` the value was 101%.
Regarding `Cc1cc(Nc2nc(N3CCN(C)CC3)nc3ccccc23)n[nH]1`, the growth was 69.6%.
As for `CC(=O)C1=C(O)C=C2Oc3c(C(=O)/C=C/c4cc(Cl)cc(Cl)c4)c(O)c(C)c(O)c3[C@]2(C)C1=O`, the growth was -5.02% (active).
For the molecule `O=C(Nc1ccc(CN2CCOCC2)cc1)c1[nH]ncc1Nc1ncnc2sccc12`, the growth was 3.28% (active).
Same read-out and setting: as for `COc1cc(-c2c3sc(=O)[nH]c3nc3c2c(=O)[nH]n3C(C)C)cc2c1OCO2`, the figure is 101%.
Turning to `O=C1/C(=C/c2ccc(Cl)c(Cl)c2)CN(C(=O)CCN2CCC(=NO)CC2)C/C1=C\c1ccc(Cl)c(Cl)c1`, the growth was -66% (active).
The same measure, in the same setting: as for `CCN(CC)CCCC(C)Nc1ccnc2c(OC)cccc12` (stereo not given), the figure is 125%; as for `COc1ccc(-c2cn3c(-c4ccc(OC)cc4)cnc3c(Oc3ccc4c(C)cc(=O)oc4c3)n2)cc1`, 26.4%.
Same read-out and setting: for `CN1CCN(Cc2ccc(NC(=O)c3[nH]ncc3Nc3ncnc4sccc34)cc2)CC1` the value was 5.43% (active); for `O=C([C@@H](COCc1ccccc1)N1C(=O)[C@@H](N2C(=O)OC[C@@H]2c2ccccc2)[C@H]1/C=C/c1ccccc1)N1CCC(CCN2CCCCC2)CC1`, 94.2%.
Still for that read-out and setting: for `OCCNCCNc1c2ccccc2nc2ccccc12` the value was 54.6%.
Consider `CC[C@H](Nc1ncnc(N)c1C(N)=O)c1nc2cccc(NCc3ccc(C(=O)NO)cc3)c2c(=O)n1-c1ccccc1`, for which the growth is 79.5%.
The same measure, in the same setting: as for `CCCCCCCCCc1cc(CN2CCCCC2)c(O)c(CN2CCCCC2)c1`, the figure is 49.1%.
On the same count and under the same terms, for `CN1CCN(Cc2ccc(NC(=O)c3cncc(C#Cc4cnc(N)c5cccnc45)c3)cc2C(F)(F)F)CC1` the value was 7.81% (active).
On the same count and under the same terms, as for `C=C1CC2(OC1=O)C(=O)N(CCCCCCCCCCCCN1C(=O)C3(CC(=C)C(=O)O3)c3ccccc31)c1ccccc12` (stereo not given), the figure is 73.1%; as for `Cn1c2ccccc2c2c3c(c4c5ccccc5[nH]c4c21)C(=O)N(N)C3=O`, 17.5%.
On to `Cn1c2ccccc2c2c3c(c4c5ccccc5n(CCCCCC#N)c4c21)C(=O)N(O)C3=O`, for which the growth is 2.84% (active).
